PubChem BioAssay (Tox21)
Results filed as inconclusive are left out. The source made the active and inactive calls. Unless noted, calls follow the shape of the dose curve; as a rule, active = well fitted curve in the direction sought with a large enough effect in the repeat runs; inconclusive = weak or mixed curves; inactive = no such curve, though single readings can be large; an effect the other way counts as inactive or inconclusive.

What was measured:
[1] = qHTS assay for small molecule agonists of the p53 signaling pathway (AID 651631; calls by dose curve; also: nearly all actives have a fitted effect of over 15% in size; also: potency is read from the fitted curve at half-maximal effect)
Method in brief: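 Readout was fluorescence from the LiveBLAzer FRET substrate, applied for 2 h at room temperature after 16 h compound exposure at 37 °C. Cells were the p53RE-bla HCT-116 line, with beta-lactamase driven by p53 response elements.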

[2] = qHTS assay for small molecules that induce genotoxicity in human embryonic kidney cells expressing luciferase-tagged ATAD5 (AID 651632); also: nearly all actives have a fitted effect of over 15% in size
Method in brief: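 Test compounds were delivered by pin tool onto HEK293T reporter cells (2,000/well) expressing ATAD5 fused to luciferase. After 16 hr at 37C, 5% CO2, Amplite was added for 30 min at room temperature and luminescence was measured.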

[3] = qHTS assay for small molecule agonists of the p53 signaling pathway - cell viability (AID 651633; calls by dose curve; also: series mostly up to about 83 µM; nearly all actives have a fitted effect of over 30% in size)
Method in brief: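 Viability counter-read: CellTiter-Glo luminescence (30 min, room temperature) in the same p53RE-bla plates. These plates had been exposed to compounds for 16 h at 37 C.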

[4] = qHTS assay for small molecules that induce genotoxicity in human embryonic kidney cells expressing luciferase-tagged ATAD5 - cell viability (AID 651634; calls by dose curve; also: nearly all actives have a fitted effect of over 25% in size)
Method in brief: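 Quantitative high-throughput format. HEK293T cells expressing ATAD5 fused to luciferase were plated at 2,000 cells/well and treated 15.5 hr with compound versus DMSO. Viability was determined by fluorescent live-cell protease substrate, 30 min at 37C.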

[5] = qHTS assay for small molecule disruptors of the mitochondrial membrane potential - cell viability (AID 720634; calls by dose curve;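 also: human HepG2 liver cancer cells; series mostly up to about 83 µM; nearly all actives have a fitted effect of over 20% in size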)
Method in brief: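 Same-well counter-screen: following the MMP dye addition, CellTiter-Glo was added to 1 hr compound-treated HepG2 cells and luminescence read after 30 min at room temperature.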

[6] = qHTS assay to test for compound auto fluorescence at 590 nm (red) in HepG2 cells (AID 720674)
Method in brief: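 We screened compounds on adherent HepG2 cells, incubating them for an hour at 37 C in 5% CO2 before reading emission at 590 nm under 540 nm excitation; values reflect equivalence to Rose Bengal sodium fluorescence.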

[7] = qHTS assay to test for compound auto fluorescence at 535 nm (green) in HepG2 cells (AID 720675)
[8] = qHTS assay to test for compound auto fluorescence at 460 nm (blue) in HEK293 cells (AID 720678)
Method in brief: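 Blue-channel (Ex/Em 405/460 nm) intensity measured in HEK293 cultures after overnight compound exposure at 37C; signal expressed relative to triamterene. Cells plated 2,000 per well in 10% dialyzed FBS medium and allowed 4-5 hr to attach.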

[9] = qHTS assay to test for compound auto fluorescence at 535 nm (green) in HEK293 cells (AID 720680)
[10] = qHTS assay to test for compound auto fluorescence at 460 nm (blue) in HEK293 cell free culture (AID 720681)
Method in brief: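 Blue fluorescence (Ex 405/Em 460 nm, triamterene-equivalent) was read immediately after pin transfer of compound or DMSO into medium (DMEM, 10% FBS) without cells.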

[11] = qHTS assay to test for compound auto fluorescence at 535 nm (green) in HEK293 cell free culture (AID 720682)
Method in brief: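 Compounds were pin-transferred into cell-free DMEM with 10% FBS, and green fluorescence was read at excitation 485 nm and emission 535 nm. Intensities were expressed as fluorescein-equivalent values.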

[12] = qHTS assay to test for compound auto fluorescence at 590 nm (red) in HepG2 cell free culture (AID 720684)
Method in brief: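 No cells present: MEM + 10% FBS only. Compound pinned in, red label read (540/590 nm). Activity = fluorescence equivalent to Rose Bengal sodium.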

[13] = qHTS assay to test for compound auto fluorescence at 460 nm (blue) in HepG2 cell free culture (AID 720685)
Method in brief: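 Cell-free plates of MEM plus 10% FBS received 23 nL compound or DMSO vehicle; blue-channel (405/460 nm) intensity scored against triamterene as reference fluorophore.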

[14] = qHTS assay to test for compound auto fluorescence at 535 nm (green) in HepG2 cell free culture (AID 720686)
[15] = qHTS assay to test for compound auto fluorescence at 460 nm (blue) in HepG2 cells (AID 720687)
Method in brief: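 Blue-channel autofluorescence (Ex/Em 405/460 nm, triamterene-equivalent) was measured after 1 hr compound exposure at 37 C, 5% CO2. Cells were HepG2, plated overnight at 37 C in MEM plus 10% FBS.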

[16] = target: Glucocorticoid receptor (Homo sapiens) (UniProt P04150); assay: qHTS assay to identify small molecule agonists of the glucocorticoid receptor (GR) signaling pathway (AID 720691; active = well fitted activation curve with a large enough effect in the signal ratio in the repeat runs, not every such curve was filed as active; the % refers to the signal ratio; also: potency is read from the fitted curve at half-maximal effect)
Glucocorticoid receptor (Homo sapiens), sequence (P04150 whole entry, looked up): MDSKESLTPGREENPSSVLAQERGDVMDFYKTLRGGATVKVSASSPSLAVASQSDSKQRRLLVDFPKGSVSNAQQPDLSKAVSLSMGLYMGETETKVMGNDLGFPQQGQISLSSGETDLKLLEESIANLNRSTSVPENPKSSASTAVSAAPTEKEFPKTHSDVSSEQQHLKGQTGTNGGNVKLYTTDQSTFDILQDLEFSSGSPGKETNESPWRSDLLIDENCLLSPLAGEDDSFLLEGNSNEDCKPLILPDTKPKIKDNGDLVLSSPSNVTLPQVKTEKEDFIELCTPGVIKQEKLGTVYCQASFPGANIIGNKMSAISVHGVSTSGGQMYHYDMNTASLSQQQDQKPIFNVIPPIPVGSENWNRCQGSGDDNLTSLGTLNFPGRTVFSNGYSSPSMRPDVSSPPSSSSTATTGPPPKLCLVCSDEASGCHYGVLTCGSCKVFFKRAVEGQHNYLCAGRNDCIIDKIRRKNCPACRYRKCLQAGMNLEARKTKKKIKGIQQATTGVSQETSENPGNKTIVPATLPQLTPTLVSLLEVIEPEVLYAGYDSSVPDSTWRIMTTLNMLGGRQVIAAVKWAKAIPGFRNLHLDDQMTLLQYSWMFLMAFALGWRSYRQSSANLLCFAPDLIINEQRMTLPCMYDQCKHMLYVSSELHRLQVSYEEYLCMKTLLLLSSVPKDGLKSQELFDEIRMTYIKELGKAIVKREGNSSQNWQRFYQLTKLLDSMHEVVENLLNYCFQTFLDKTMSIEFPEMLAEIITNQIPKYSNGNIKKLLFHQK
Method in brief: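 A HeLa cervical cancer line expressing GR and a glucocorticoid response element-driven beta-lactamase gene is treated with compounds for 18 h; LiveBLAzer B/G FRET substrate is then applied and fluorescence read.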

[17] = qHTS assay to test for compound auto fluorescence at 590 nm (red) in HEK293 cells (AID 720679)
Method in brief: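 Red-channel autofluorescence (Ex/Em 540/590 nm; Rose Bengal sodium reference) was measured after overnight 37C, 5% CO2 exposure of attached HEK293 cells, 2,000 per well in medium with 10% dialyzed FBS.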

[18] = qHTS assay to test for compound auto fluorescence at 590 nm (red) in HEK293 cell free culture (AID 720683)
Method in brief: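 Red-channel autofluorescence of compounds in culture medium (DMEM, 10% FBS), no cells, measured at 540/590 nm. Rose Bengal sodium is the reference fluorophore for equivalence.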

[19] = qHTS assay for small molecule disruptors of the mitochondrial membrane potential (AID 720635)
Method in brief: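 Mitochondrial membrane potential tracked with Mito-MPS dye, red aggregates (ex 540/em 590 nm) against green monomers (ex 490/em 535 nm). Compound treatment 1 hr at 37C, dye 30 min in HepG2.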
% is scaled to controls: 0 for no effect and ±100 for the full control effect.

CNC(=S)NC
inactive: Potency [1] | Potency [2] | Potency [3] | Potency [4] | Potency [5] | outcome [6] | outcome [7] | Potency [8] | outcome [9] | Potency [10] | outcome [11] | outcome [12] | Potency [13] | outcome [14] | Potency [15] | Potency [16]

CN(C(=O)C(Cl)Cl)c1ccc(OC(=O)c2ccco2)cc1
inactive: Potency [1] | Potency [2] | Potency [3] | Potency [4] | Potency [5] | outcome [6] | outcome [7] | outcome [17] | outcome [9] | Potency [10] | outcome [11] | outcome [18] | outcome [12] | Potency [13] | outcome [14] | Potency [15] | Potency [16]

CCn1cc(C(=O)O)c(=O)c2cc(F)c(N3CCNCC3)nc21
inactive: Potency [1] | Potency [2] | Potency [3] | Potency [4] | Potency [5] | fluorescence, relative to Rose Bengal [6] 0.819% [at 18.6 µM] | fluorescence, % of fluorescein control [7] -0.0415% [at 18.6 µM] | fluorescence, % of triamterene [8] -0.37% [at 18.6 µM] | fluorescence, % of fluorescent control [17] -0.616% [at 18.6 µM] | fluorescence, % of fluorescein [9] -0.0016% [at 18.6 µM] | fluorescence, % of fluorescent control [10] -0.0171% [at 18.6 µM] | activity change [11] 0.0215% [at 18.6 µM] | fluorescence, % of Rose Bengal [12] -0.483% [at 18.6 µM] | fluorescence, % of fluorescent control [13] -0.0969% [at 18.6 µM] | fluorescence, % of fluorescein control [14] -0.0379% [at 18.6 µM] | fluorescence, % of fluorescent control [15] -0.0048% [at 18.6 µM]

CCOC(=O)c1ccccc1C
inactive: Potency [1] | Potency [2] | Potency [3] | Potency [4] | Potency [5] | outcome [6] | outcome [7] | Potency [8] | outcome [17] | outcome [9] | Potency [10] | outcome [11] | outcome [18] | outcome [12] | Potency [13] | outcome [14] | Potency [15] | Potency [16]

CC(COc1ccc(C(C)(C)C)cc1)OS(=O)OCCCl (configuration not stated)
inactive: Potency [1] | Potency [2] | Potency [3] | Potency [4] | Potency [5] | Potency [19] | outcome [6] | outcome [7] | Potency [8] | outcome [17] | outcome [9] | Potency [10] | outcome [11] | outcome [18] | outcome [12] | Potency [13] | outcome [14] | Potency [15]

COc1cc2[nH]c(=O)[nH]c(=O)c2cc1OC
inactive: Potency [1] | Potency [2] | Potency [3] | Potency [4] | Potency [5] | fluorescence, % of fluorescein control [7] -0.0154% [at 18.6 µM] | fluorescence, % of triamterene [8] -0.031% [at 18.6 µM] | fluorescence, % of fluorescent control [17] -0.538% [at 18.6 µM] | fluorescence, % of fluorescein [9] 0.0875% [at 18.6 µM] | fluorescence, % of fluorescent control [10] 0.0899% [at 18.6 µM] | activity change [11] 0.0939% [at 18.6 µM] | fluorescence, % of fluorescent control [18] 0.224% [at 18.6 µM] | fluorescence, % of Rose Bengal [12] 0.0628% [at 18.6 µM] | fluorescence, % of fluorescent control [13] -0.0173% [at 18.6 µM] | fluorescence, % of fluorescein control [14] -0.0155% [at 18.6 µM] | fluorescence, % of fluorescent control [15] 0.0151% [at 18.6 µM]

CC(C)OCC1CO1 (configuration not stated)
inactive: Potency [1] | Potency [2] | Potency [3] | Potency [4] | Potency [5] | outcome [6] | outcome [7] | outcome [17] | outcome [9] | Potency [10] | outcome [11] | outcome [18] | outcome [12] | Potency [13] | outcome [14] | Potency [15] | Potency [16]

CCC(=O)Oc1ccc(/C(CC)=C(\CC)c2ccc(OC(=O)CC)cc2)cc1
active: Potency [1] 15.4 µM
inactive: Potency [2] | Potency [3] | Potency [4] | Potency [5] | outcome [6] | outcome [7] | Potency [8] | outcome [17] | outcome [9] | Potency [10] | outcome [11] | outcome [18] | outcome [12] | Potency [13] | outcome [14] | Potency [15]

CC(=O)[C@H]1CC[C@H]2[C@@H]3C[C@H](C)C4=CC(=O)CC[C@]4(C)[C@H]3[C@@H](O)C[C@]12C
inactive: Potency [1] | Potency [2] | Potency [3] | Potency [4] | Potency [5] | fluorescence, relative to Rose Bengal [6] 0.133% [at 18.6 µM] | fluorescence, % of fluorescein control [7] -0.105% [at 18.6 µM] | fluorescence, % of triamterene [8] -0.0231% [at 18.6 µM] | fluorescence, % of fluorescent control [17] -0.987% [at 18.6 µM] | fluorescence, % of fluorescein [9] 0.123% [at 18.6 µM] | fluorescence, % of fluorescent control [10] -0.0076% [at 18.6 µM] | activity change [11] -0.0137% [at 18.6 µM] | fluorescence, % of fluorescent control [18] -0.395% [at 18.6 µM] | fluorescence, % of Rose Bengal [12] -0.145% [at 18.6 µM] | fluorescence, % of fluorescent control [13] 0.0471% [at 18.6 µM] | fluorescence, % of fluorescein control [14] 0.189% [at 18.6 µM] | fluorescence, % of fluorescent control [15] 0.0065% [at 18.6 µM]
active: Potency [16] 0.0323 µM

O=C(CCCN1CCC(O)(c2ccc(Br)cc2)CC1)c1ccc(F)cc1
inactive: Potency [1] | Potency [2] | Potency [3] | Potency [4] | Potency [5] | fluorescence, % of fluorescein control [7] 0.0047% [at 18.6 µM] | fluorescence, % of triamterene [8] -0.176% [at 18.6 µM] | fluorescence, % of fluorescent control [17] -0.139% [at 18.6 µM] | fluorescence, % of fluorescein [9] -0.0174% [at 18.6 µM] | fluorescence, % of fluorescent control [10] 0.0856% [at 18.6 µM] | activity change [11] 0.0165% [at 18.6 µM] | fluorescence, % of fluorescent control [18] 0.118% [at 18.6 µM] | fluorescence, % of Rose Bengal [12] -0.294% [at 18.6 µM] | fluorescence, % of fluorescent control [13] 0.0015% [at 18.6 µM] | fluorescence, % of fluorescein control [14] -0.0224% [at 18.6 µM] | fluorescence, % of fluorescent control [15] 0.0362% [at 18.6 µM] | Potency [16]

CCOC(=O)[C@@H](C)Oc1ccc(Oc2nc3ccc(Cl)cc3o2)cc1
inactive: Potency [1] | Potency [2] | Potency [3] | Potency [4] | Potency [5] | outcome [6] | outcome [7] | Potency [8] | outcome [9] | Potency [10] | outcome [11] | outcome [18] | outcome [12] | Potency [13] | outcome [14] | Potency [15] | Potency [16]
